Source: PubChem BioAssay (NCATS)
Values without a mark were called inactive. Calls follow the shape of the dose curve; as a rule, active = well fitted activation curve with a large enough effect; inconclusive = small, poorly fitted or top-dose-only effect; inactive = flat fitted curve, though single readings scatter. Numbered stars: 1 amine (or outer) side, 2 acyl side, 3 side chain; on linkers, the order of the positions; unused ones are H or OH. Bridge positions count the residues as written; N and C are the ends. Square brackets hold non-standard residues; d marks the D form. Peptide text beside a SMILES is read from it. * marks the point of attachment. ξ: configuration not given here. ΔAla(E,3-NHCONH2) = NC(=O)N/C=C(/N)C(=O)O; X1 = NC1=NCCC(C(N[*:1])C(=O)[*:2])N1; ξβ3hOrn = NCCCC(N)CC(=O)*; Dap = NC[CH](N)C(=O)O

Test: Confirmation and Secondary Assay for Modulators of Hemoglobin Beta Chain Splicing at IVS2 705 locus (AID 930); also: % of control where 0% means no effect
Conditions: HeLa EGFP-705 splicing reporter, GFP fluorescence, 48 h; series mostly up to 46.1 µM; activation: at the top concentration
Procedure, shortened: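 HeLa cells stably carrying EGFP interrupted by mutant beta-globin IVS2-705 intron (CMV-driven) were seeded at 500 cells/well, treated next day with compound for 2 days at 37C; corrected splicing restores EGFP, read as total peak GFP intensity per well.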

Compared with `CC1CC[C@@]2(OC1)OC1CC3C4CC[C@H]5CC(O)CC[C@@]5(C)C4CC[C@]3(C)C1C2C` (stereo not given in full), `CC(CCC(=O)O)C1CCC2C3CC(O)[C@@H]4CC(O)CC[C@]4(C)C3CC[C@@]12C` (stereo not given in full) is higher in “activation” value: 0.19% [at 38.3 µM] for the first, 0.353% [at 38.3 µM] for the second.

First: CC1CCC(C(C)(C)O)CC2=C1CCC2C (stereo not given)
Second: C[C@@]12CCC(O)C[C@H]1CCc1ccccc12 (stereo not given in full)
The “activation” value of the first is higher: 1.45% [at 38.3 µM] for the first, -0.442% [at 38.3 µM] for the second.

First: CC(C)CC(NC(=O)CN)C(=O)NC(Cc1ccccc1)C(=O)O (stereo not drawn) (H-Gly-Leu-Phe-OH; configuration not given here)
Second: CC(=O)NC(CC(=O)O)C(=O)NC(CCC(=O)O)C(=O)O (stereo not drawn) (Ac-Asp-Glu-OH; configuration not given here)
The “activation” value of the first is higher: 1.79% [at 38.3 µM] for the first, 0.0094% [at 38.3 µM] for the second.

First: COc1cc2c3cc1Oc1cc(ccc1O)CC1c4c(cc(OC)c(O)c4Oc4ccc(cc4)CC3N(C)CC2)CC[N+]1(C)C (stereo not given)
Second: COc1ccc(-c2cc(=O)c3c(O)c(OC)c(OC)c(OC)c3o2)cc1
The “activation” value of the first is lower: -0.337% [at 38.3 µM] for the first, 1.88% [at 38.3 µM] for the second.

Compared with `CCOC(=O)c1c(C)cc(O)c(C)c1O`, `CC(C)CC(N)C(=O)NC(C)C(=O)O` (stereo not given) is higher in “activation” value: -0.522% [at 38.3 µM] for the first, 0.85% [at 38.3 µM] for the second.

First: CC1(C)OC2C(CO)OC(n3cnc4c(=O)[nH]c(N)nc43)C2O1 (stereo not given)
Second: COc1ccc(C2OC3C(CO)OC(n4cnc5c(=O)[nH]c(N)nc54)C3O2)cc1 (stereo not given)
The “activation” value of the first is lower: 0.775% [at 38.3 µM] for the first, 1.62% [at 38.3 µM] for the second.

Going from `COc1ccc(/C=C/c2cc(O)cc(O[C@H]3OC(CO)C(O)C(O)C3O)c2)cc1` (stereo not given in full) to `OCC1OC(n2cnc3c(NCc4ccco4)ncnc32)C(O)C1O` (stereo not given), the “activation” value rises from -0.0508% [at 38.3 µM] to 1.64% [at 38.3 µM].

First: CC1CCC(C(C)C)[C@H](OC(=O)c2ccccc2)C1 (stereo not given in full)
Second: CC(C(=O)O)C1CCC2C3CC=C4CC(O)CC[C@@]4(C)C3CC[C@]12C (stereo not given in full)
The “activation” value of the first is higher: 2.19% [at 38.3 µM] for the first, -1.18% [at 38.3 µM] for the second.

First: [N-]=[N+]=NCC1OC(n2cnc3c(=O)[nH]c(N)nc32)C(O)C1O (stereo not given)
Second: O=C(O)c1cc2cc(Cl)ccc2[nH]1
The “activation” value of the first is higher: 0.965% [at 38.3 µM] for the first, -0.381% [at 38.3 µM] for the second.

With `CC(=O)NC1C(O)C[C@@](O)(C(=O)O)OC1[C@@H](O)C(O)CO` (stereo not given in full) the “activation” value was 1.86% [at 38.3 µM].

Compared with `CC(=O)OCC(=O)[C@@]1(O)CCC2C3CCC4=CC(=O)CC[C@@]4(C)[C@]3(F)C(O)C[C@]21C` (stereo not given in full), `CC(=O)OCC(=O)[C@]1(O)C(OC(C)=O)CC2C3CCC4=CC(=O)C=C[C@@]4(C)[C@]3(F)C(O)C[C@]21C` (stereo not given in full) is higher in “activation” value: -1.46% for the first, 2.81% for the second.

First: NCCC(O)C(=O)NC1C[C@@H](N)[C@H](O[C@@H]2OC(CN)C(O)C(O)C2O)C(O)[C@H]1O[C@H]1OC(CO)C(O)C(N)C1O (stereo not given in full)
Second: COc1ccc(-c2cc(=O)c3c(O)cc(O[C@@H]4OC(COC5OC(C)C(O)C(O)[C@@H]5O)C(O)C(O)C4O)cc3o2)cc1 (stereo not given in full)
The “activation” value of the first is lower: -0.625% for the first, 1.32% for the second.

First: CC(=O)OC1CCC2(C)C(=CC=C3C2CCC2(C)C3CCC2C(C)/C=C/C(C)C(C)C)C1(C)C (stereo not given)
Second: CC(=O)C1CCC2C3CC=C4CC(O)CC[C@@]4(C)C3CC[C@]12C (stereo not given in full)
The “activation” value of the first is lower: 0.924% for the first, 2.83% for the second.

Compared with `NCCCC(N)CC(=O)NCC1NC(=O)C(CO)NC(=O)C(N)CNC(=O)C(C2CCN=C(N)N2)NC(=O)/C(=C\NC(N)=O)NC1=O` (stereo not drawn) (H-[Dap]S[Dap](ξβ3hOrn)[ΔAla(E,3-NHCONH2)][X1]; lactam 1-C; configuration not given here), `CC(=O)OCC(=O)C1CCC2C3CC=C4CC(O)CC[C@@]4(C)C3CC[C@]12C` (stereo not given in full) is lower in “activation” value: 2.71% for the first, 0.793% for the second.

Compared with `CCOc1ccc(C(=O)c2ccc(OC)c(O)c2O)cc1`, `CCC(C(N)=O)c1ccccc1` (stereo not given) is lower in “activation” value: 4.06% for the first, 3.79% for the second.

Going from `CC1(C)OC2C[C@](O)(C(N)=O)C[C@H](O)[C@H]2O1` (stereo not given in full) to `CC1=C2C(O)C(=O)OC3CC4C(C)(C)C(=O)C=C[C@]4(C)C(CC1)[C@@]23C` (stereo not given in full), the “activation” value rises from -1.14% to 3.16%.

First: CC1CC[C@@]2(OC1)OC1CC3C4CC=C5CC(O)CC[C@@]5(C)C4CC[C@]3(C)C1C2C (stereo not given in full)
Second: CC1CCC2(OC1)OC1CC3C4CC[C@@H]5CC(O)CC[C@@]5(C)C4CC(=O)[C@]3(C)C1C2C (stereo not given in full)
The “activation” value of the first is lower: -0.777% for the first, 0.498% for the second.

Compared with `CC1CCC(C(C)C)[C@H](O)C1` (stereo not given in full), `NCC1CCCCC1CC(=O)O` (stereo not given) is higher in “activation” value: -1.05% for the first, 0.394% for the second.

Going from `CCC1OC(=O)C(C)[C@@H](O[C@H]2C[C@@](C)(OC)C(O)C(C)O2)C(C)[C@@H](O[C@@H]2OC(C)CC(N(C)C)C2O)[C@](C)(O)CC(C)/C(=N\OCOCCOC)[C@H](C)C(O)[C@]1(C)O` (stereo not given in full) to `CC(C)(O)CCC(O)[C@@](C)(O)C1CC[C@]2(O)C3=CC(=O)C4CC(O)C(O)C[C@]4(C)C3CC[C@]12C` (stereo not given in full), the “activation” value rises from -0.421% to 0.802%.

Going from `C/C=C1\C2C=C(C)C[C@@]1(N)c1ccc(=O)[nH]c1C2` to `O=C(Cc1ccccc1)NO`, the “activation” value falls from 5.51% to 1.29%.

For `C=C(C)C1CC=C(CO)CC1` (stereo not given), the “activation” value was 3.08%.
